Test results taken from PubChem BioAssay AID1347076 (National Center for Advancing Translational Sciences (NCATS), 2019).
About 13,000 (3.2%) of roughly 400,000 compounds were called active. Another 18% or so got no clear call; they are omitted. The call rests on the fitted dose curve; in most records, active means well fitted cell-killing curve with a large enough effect; inconclusive means small, poorly fitted or top-dose-only effect, or effect the other way; inactive means flat fitted curve, though single readings scatter. The list comes from a sample in which actives are over-represented; it also holds similar structures and randomly drawn compounds.

test: qHTS assay for MDR1-selective chemotherapeutics: Primary screen using the drug-selected MDR subline cells KB-V1; conditions: KB-V1 MDR cells viability, CellTiter-Glo, 72 h; series mostly up to 46.1 µM; activity change, negative = cytotoxicity: at the top concentration; further: nearly all actives have a fitted effect of over 60% in size
Method in brief: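 KB-V1, DMEM (no phenol red) + 10% FBS; cpd pin-transferred, titration series; 72 h, 37 degrees C; CellTiter-Glo, luminescence. Data normalized, curve-fit.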
On the % scale 0 is the no-effect control and ±100 the full control effect; potency means the concentration at half of the fitted maximal effect.

Compound	Potency	activity change, negative = cytotoxicity
CCOC(=O)c1nnn(CC(=O)Nc2cccc(F)c2)c1C(=O)OCC	–	13.5% (inactive)
CC1CCCN(CCOCCOc2ccccc2-c2ccccc2)C1 (stereo not drawn)	20.6 µM (active)	–
CCOC(=O)c1c(-c2ccc(-c3ccccc3)cc2)csc1NC(=O)CCC(=O)O	–	23% (inactive)
O=C(Cn1nnc(-c2ccc(CN3CCOCC3)cc2)n1)NC1CCCCC1	23.1 µM (active)	–
O=C(NCc1ccccc1)C1c2ccccc2OCC(=O)N1CCCN1CCOCC1 (stereo not drawn)	–	0% (inactive)
Cc1cccc(N2CCN(C(=O)c3cccc(S(=O)(=O)N4CCc5ccccc5C4)c3)CC2C)c1 (stereo not drawn)	2.59 µM (active)	–
COc1ccccc1OCC(=O)Nc1ccccc1C(=O)NC1CC1	–	-1.47% (inactive)
Cc1cc2c(C)nc(N/N=C/c3ccccc3)nc2o1	23.1 µM (active)	–
Cc1cc2c(=O)n(C)c(SCC(=O)c3cc4ccccc4o3)nc2s1	–	0% (inactive)
COC(=O)c1ccc2c(c1)S(=O)(=O)NC2C (stereo not drawn)	–	35.1% (inactive)
O=C1c2ccccc2C(c2nc3ccccc3[nH]2)N1c1ccccc1 (stereo not drawn)	–	15.6% (inactive)
COC(=O)C1=C(C)NC(=O)CC1c1ccccc1OC (stereo not drawn)	–	-1.64% (inactive)
Cc1ccc2c(c1)c1c(c(=O)n(-c3ccccc3)c(=O)n1CC(=O)c1ccc(Cl)cc1)n2C	–	-17.9% (inactive)
N#Cc1ccc(-c2nc3c(Cl)cc(C(F)(F)F)cn3c2Cc2ccccc2C(F)(F)F)cc1	–	-4.42% (inactive)
CC1(Cc2ccccc2C#N)C(=O)Nc2ccc(-c3ccc4[nH]ccc4c3)cc21 (stereo not drawn)	6.51 µM (active)	–
O=C(CN1CCN(S(=O)(=O)c2ccc(F)cc2)CC1)NC1CC1	–	12.1% (inactive)
Cc1ccc(C(C(=O)NC2CCCCC2)N(C(=O)c2csnn2)C2CC2)o1 (stereo not drawn)	–	-1.13% (inactive)
CC1(Oc2cccc(F)c2)CCN(Cc2ccccc2OC(F)F)C1 (stereo not drawn)	–	5.33% (inactive)
Cc1ccc(-c2noc(CSc3nnnn3-c3ccccc3)n2)cc1	–	2.44% (inactive)
CC(C)CCn1c(CN(C)Cc2ccccc2)nc2c1c(=O)n(C)c(=O)n2C	9.2 µM (active)	–
CCC1NC(=O)c2cccnc2-n2c1nc1ccc(C)cc1c2=O (stereo not drawn)	–	-15.4% (inactive)
COc1ccc(C(=O)Nc2ccccc2C(=O)N2CCN(c3ccccc3)CC2)cc1	–	2.33% (inactive)
CC1CC(C)CN(C(=O)CSc2nnc(CSc3ncccn3)n2C)C1 (stereo not drawn)	–	1.6% (inactive)
CCOC(=O)C1(C)CCCN(C(=O)c2ccc(N(C)C)cc2)C1 (stereo not drawn)	–	3.14% (inactive)
O=C(Nc1cc2ccccc2oc1=O)C1CCCCC1	–	13.7% (inactive)
O=C(NCc1ccc(F)cc1)c1cc(C2CCCCN2C(=O)c2ccccn2)on1 (stereo not drawn)	–	5.02% (inactive)

Compound	Potency	activity change, negative = cytotoxicity
O=C(CNCc1cccs1)Nc1cc(S(=O)(=O)N2CCCC2)ccc1Cl	–	-9.92% (inactive)
Cc1ccc(OCc2cc(C(=O)N(C)CCc3ccccc3)no2)cc1C	–	-18.2% (inactive)
CC(=O)Nc1cccc(-c2ccnc3c2CC(C)(C(=O)NCc2ccco2)O3)c1 (stereo not drawn)	–	-1.06% (inactive)
CC(C)C[C@H]1CNC(=S)N1C[C@H]1CCCN1C[C@H](Cc1ccc(O)cc1)N1C[C@H](Cc2ccc(O)cc2)N(CC2CCCCC2)C1=S	–	-8.38% (inactive)
Cc1onc(-c2ccc(F)cc2F)c1C(=O)Nc1cccc(C(F)(F)F)c1	–	-23.5% (inactive)
CCOc1ccccc1NC(=O)Cn1c(=O)n(Cc2ccccc2)c(=O)c2c(C)c(C(=O)N(C)C)sc21	–	13.6% (inactive)
CCOC(=O)C1CCCN(C(=O)c2cccc3ccccc23)CC1 (stereo not drawn)	–	2.97% (inactive)
Cc1ccc(Nc2c(-c3ccc(C)cc3)nc3cnccn23)cc1	–	9.35% (inactive)
Cc1ccc(Cc2c(-c3ccco3)nc3ccc(Cl)cn23)cc1	–	-9.86% (inactive)
O=[N+]([O-])c1c(NCCO)cc(Sc2nc3ccccc3s2)c2nonc12	–	-3.18% (inactive)
CN(c1ccccc1)S(=O)(=O)c1cc(C(=O)Nc2nc3ccccc3[nH]2)ccc1Cl	3.66 µM (active)	–
COc1ccc2cc(C(=O)O)n(CC(=O)c3ccccc3)c2c1	–	8.89% (inactive)
CN(CCC#N)c1ccc(C=O)cc1	–	-7.28% (inactive)
CCCC(=O)N1CCC1(C)C(=O)NS(=O)(=O)c1ccc(Cl)cc1 (stereo not drawn)	–	3.14% (inactive)
C[C@@H]1CN([C@H](C)CO)C(=O)CCCn2cc(nn2)CO[C@H]1CN(C)S(=O)(=O)c1ccc(Oc2ccccc2)nc1	–	-17.3% (inactive)
COc1cccc(Cn2c(SCc3ccc(C(=O)N4CCC(C)CC4)cc3)nc3ccncc32)c1	–	9.9% (inactive)
COc1ccc(CCNC(=O)CCCCn2c(=O)c3ccccc3n(Cc3ccccc3)c2=O)cc1OC	–	-6.38% (inactive)
CCCN(CC(=O)NC(=O)NC1CCCCC1)CC(=O)Nc1cc(Cl)ccc1Cl	4.11 µM (active)	–
CN1CC(c2ccccc2)C2(COc3ccccc3C2=O)C12C(=O)Nc1ccccc12 (stereo not drawn)	20.6 µM (active)	–
CC(=O)N1c2ccc(S(=O)(=O)N3CCCC(C(=O)Nc4cccc(Cl)c4)C3)cc2CC1C (stereo not drawn)	–	-8.22% (inactive)
COc1ccc(C(=O)NCC2CCCO2)cc1S(=O)(=O)NCc1ccc(Cl)cc1 (stereo not drawn)	–	-13.3% (inactive)
CCCCCNC(=O)C(c1ccc(OC)cc1)n1c(=O)c(-c2ccccc2)nc2ccccc21 (stereo not drawn)	–	-20.4% (inactive)
CN(C(=O)COc1ncnc2c1cnn2-c1ccccc1)C1CCCCC1	9.2 µM (active)	–
Cc1ccccc1CS(=O)(=O)CC1(O)CCN(C(=O)c2cccc(C(F)(F)F)c2)CC1	14.6 µM (active)	–
C/C(=N\Nc1ncc(Cl)cc1Cl)c1ccc(S(=O)(=O)NCc2ccco2)cc1	2.06 µM (active)	–
CCOc1ccccc1CNS(=O)(=O)c1cc(-c2cc(C)no2)ccc1C	–	-25.9% (inactive)

Compound	Potency	activity change, negative = cytotoxicity
COc1ccc(Cn2c(=O)sc3ccccc32)cc1OC	2.59 µM (active)	–
CCC1=Nc2cc(C(=O)NCCCN3CCOCC3)ccc2Sc2ccc(Br)cc21	–	17.4% (inactive)
Nc1nc2c(ncn2[C@@H]2O[C@H](CNS(=O)(=O)N3CCc4ccccc4C3)[C@@H](O)[C@H]2O)c(=O)[nH]1	–	1.53% (inactive)
Nc1nc2c(ncn2[C@@H]2O[C@H](CNCc3ccc(OCCCN4CCOCC4)cc3)[C@@H](O)[C@H]2O)c(=O)[nH]1	–	6.4% (inactive)
O=C(CC[C@H]1O[C@@H](n2ccc(=O)[nH]c2=O)[C@H](O)[C@@H]1O)N[C@H](Cc1ccccc1)C(=O)NCCCN1CCCC1=O	–	0% (inactive)
O[C@H]1CN(Cc2cccs2)[C@@H](c2ccc(Cl)cc2)C[C@@H]1n1cc(C2CC2)nn1	–	-10.1% (inactive)
Cn1nc(N)c2ncc(C(Cl)(Cl)Cl)nc21	–	16.9% (inactive)
Cc1ccc(S(=O)(=O)CCC(=O)OCC(=O)N(C)C2CCS(=O)(=O)C2)cc1 (stereo not drawn)	–	-3.87% (inactive)
COc1cccc(NC(=O)CN(C)C(=O)Cc2ccc(Cl)cc2Cl)c1	–	-6.54% (inactive)
COc1ccccc1N1CCN(Cc2ccc(OC)c3ccccc23)CC1	16.4 µM (active)	–
CCOc1ccc(S(=O)(=O)N2CCN=C2Cc2ccccc2)cc1C	–	-1.27% (inactive)
C[C@H]1CN([C@@H](C)CO)C(=O)CCCn2cc(nn2)CO[C@@H]1CN(C)S(=O)(=O)c1ccc(-n2cccn2)cc1	–	0% (inactive)
COCCNc1nc(NCc2ccc(NC(C)=O)cc2)c2sccc2n1	–	23.4% (inactive)
CC1(C)Cc2ccccc2-c2c[nH]c(=O)n21	–	-2.99% (inactive)
CO[C@@H]1CN(C)C(=O)c2cc(NC(=O)Nc3cc(F)ccc3F)ccc2OC[C@H](C)N(C(=O)c2ccccn2)C[C@@H]1C	–	5.61% (inactive)
O=C(CN(c1ccccc1)S(=O)(=O)c1ccc(Cl)cc1)Nc1ccccc1C(=O)N1CCCC1	5.8 µM (active)	–
O=C(CNCCC1=CCCCC1)Nc1ccccc1N1CCCCCC1	11.6 µM (active)	–
CC1=C(C(=O)N2CCOCC2)CC(CC(=O)NCc2cccs2)C(=O)N1CCCN1CCCC1=O (stereo not drawn)	–	-2.21% (inactive)
CNC(=S)NNC(=O)c1ccc(N(C)C)cc1	11.6 µM (active)	–
CCc1ccc(N(CC)C(=O)CCn2cnc3onc(-c4ccc(F)cc4)c3c2=O)cc1	–	6.69% (inactive)
CN(C)C(CNC(=O)c1cc(Br)c(Br)s1)c1ccco1 (stereo not drawn)	–	10.7% (inactive)
COc1cc(Br)cc2cc(S(=O)(=O)c3ccccc3)c(=O)oc12	–	20.1% (inactive)
CNS(=O)(=O)c1ccc2c(c1)[nH]c(=S)n2C	–	8.16% (inactive)
COc1cccc(C(=O)Nc2nc3ccc(S(C)(=O)=O)cc3s2)c1	–	-24.1% (inactive)
CCOC(=O)c1ccc(NC(=O)c2c(NCc3cccc(OC)c3)sc3c2CCC3)cc1	–	-12.7% (inactive)
CC(C)CCC(=O)Nc1cc(S(=O)(=O)N2CCOCC2)ccc1N1CCCC1	–	-19.5% (inactive)

Compound	Potency	activity change, negative = cytotoxicity
CC(C)(C)OC(=O)N1CCC(c2c(C(=O)N3CCN(c4cccc(Cl)c4)CC3)cnn2-c2cccc(Cl)c2)CC1	–	-27.3% (inactive)
COc1ccc(-n2c(SC)nc3sc4c(c3c2=O)CCN(C(C)=O)C4)cc1	–	-5.53% (inactive)
CC(CNC(=O)c1nnc(Cc2cccc(F)c2)o1)c1ccccc1 (stereo not drawn)	–	0% (inactive)
CCOC(=O)c1c(C)[nH]c(C(=O)OCC(=O)N2CCCC2=O)c1C	–	7.52% (inactive)
O=C1c2cccc3cccc(c23)N1CN1CCN(c2ccccn2)CC1	5.8 µM (active)	–
CCN(CC(=O)Nc1ccc(OC)cc1)C(=O)c1ccc(=O)n(Cc2ccccc2)n1	18.4 µM (active)	–
COc1ccc(OC)c(C(=O)c2coc3ccc(OC)cc23)c1	–	-6.37% (inactive)
Cn1ccc(NC(=O)Nc2ccc(Cl)cc2)n1	–	4.41% (inactive)
Cc1cc(C(=O)NNC(=S)NC(C)c2ccccc2)cs1 (stereo not drawn)	14.6 µM (active)	–
O=C(Nc1ccc2c(c1)OCCO2)C(C1CC1)N1CCC(Cc2ccccc2)CC1 (stereo not drawn)	–	6.42% (inactive)
CC(=O)Nc1cc(-c2ccc(N3CCN(C)CC3)cc2)cn2c(-c3cccc(C(=O)N(C)C)c3)cnc12	–	6.38% (inactive)
Cn1cnc(S(=O)(=O)N2C[C@@H](O)COC[C@@H]3O[C@H](CC(=O)NC4CCC4)CC[C@H]32)c1	–	0.239% (inactive)
O=C(NNS(=O)(=O)c1ccc(F)cc1)c1ccc([N+](=O)[O-])cc1Cl	–	-24.7% (inactive)
Cc1ccc(OCC(=O)Nc2ccccc2Sc2ccc(Cl)cc2)c([N+](=O)[O-])n1	9.2 µM (active)	–
CCc1nc2c(=O)[nH]cnc2o1	–	19.1% (inactive)
CCOc1ccc(NC(=O)c2cc3c(=O)n(Cc4cccs4)ccc3nc2C)cc1	–	-7.46% (inactive)
CN(CC(=O)Nc1cccc2c1CCCC2)S(=O)(=O)c1ccc(Cl)cc1	–	-1.34% (inactive)
Cc1cccc2cc(CN(Cc3cccs3)C(c3nnnn3C3CCCC3)C(C)C)c(=O)[nH]c12 (stereo not drawn)	–	9.62% (inactive)
CCCCC(=O)OC1=CN(Cc2ccccc2)S(=O)(=O)c2ccccc21	–	-1.9% (inactive)
O=c1c2ccccc2nc(N/N=C/c2ccccc2)n1O	–	-11.6% (inactive)
O=C(NCCc1ccc(Cl)cc1)c1cccc(N2CCCC2=O)c1	–	-5.68% (inactive)
CC(C)(C)C1CCC(=O)N2CCC[C@]2(c2ccccc2)C1 (stereo partly drawn)	–	46.7% (inactive)
O=C(NCc1ccc(F)cc1)c1ccc2nc(N3CCCCC3)sc2c1	–	-6.93% (inactive)
COc1ccc(NS(=O)(=O)c2ccc(C(=O)Nc3c(C)n(C)n(-c4ccccc4)c3=O)cc2)cc1	–	0% (inactive)
O=C(CN1C(=O)c2cccc3cccc1c23)Nc1ccccc1	–	-9.9% (inactive)
